Assay outcomes from PubChem BioAssay.
HT1080 IDH1KD tx: HT-1080 IDH1 knockdown cell toxicity (counter line); HT-1080 IDH1 knockdown viability, ATP luminescence, 48 h; AID 686971; Potency, µM (series often up to 46.1 µM), for inactives: at the highest dose activity, negative = toxicity, hits mostly cytotoxic; 2% of 360,000 active;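 note: potency is the fitted concentration of half-maximal effect; 0% = DMSO wells and -100% = cell-free medium wells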
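Using the IDH1-knockdown HT-1080 line run in the same batch and compound series as the NT line, viability after 48 h at 37 °C was determined by CellTiter-Glo luminescence and expressed as % activity.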
IL1B secr inh: inflammasome signaling inhibition, IL-1 beta readout; THP-1 LPS/ATP IL-1B secretion, AlphaLISA, 16 h; hits give low values; activity change, % at 57.5 µM; 4.7% of 360,000 active; AID 743279; in the data active = activity change below about -50%; inconclusive = mostly about -30% to -49%
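Secreted IL-1B measured by AlphaLISA bead assay after 16 h compound exposure of THP-1 cells; compounds (final up to 57.5 uM) added 1 h before LPS (250 ng/mL) and ATP (1.25 mM) stimulation; lower signal means less secretion.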
TDP1 cell noCPT: qHTS for Inhibitors of human tyrosyl-DNA phosphodiesterase 1 (TDP1): qHTS in cells in absence of CPT; DT40 Tdp1-/- hTDP1 cells, no CPT, ATP luminescence, 48 h; Potency, µM (highest dose often 46.2 µM), for inactives: top-dose activity change, negative = growth inhibition, most hits filed as inhibitors; 15% of 420,000 active; AID 686978, 2013; note: potency is the fitted concentration of half-maximal effect; nearly all actives have a fitted effect of over 55% in size
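Chicken DT40 Tdp1-/- cells stably complemented with human TDP1 were seeded at 400 cells/well with DMSO in place of 20 nM camptothecin. After compound pinning, cells grew at least 48 hr at 37 °C; viability read by CellTiter-Glo luminescence.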
TDP1 cell CPT: growth inhibition of DT40 Tdp1-/-;hTDP1 cells with camptothecin (screen for TDP1 inhibitors); chicken DT40 Tdp1-/-;hTDP1 cells + 20 nM CPT, ATP luminescence, 48 h; Potency, µM (doses to about 46.2 µM), for inactives: at the highest dose activity change, negative = growth inhibition, most hits filed as inhibitors; 12% of 420,000 active; AID 686979; note: potency is the fitted concentration of half-maximal effect; nearly all actives have a fitted effect of over 55% in size
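Chicken DT40 Tdp1-/- cells complemented with human TDP1, 400 cells/well, exposed to compounds plus 20 nM camptothecin for at least 48 h at 37 C; viability read as ATP content by CellTiter-Glo luminescence.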
HT1080NT lethal: kills 2HG-producing HT-1080-NT fibrosarcoma cells; 1.6% of 360,000 active; Potency, µM (highest dose often 46.1 µM), inactives show at the top dose activity, negative = less viability, actives largely listed as cytotoxic; HT-1080-NT fibrosarcoma viability, CellTiter-Glo ATP luminescence, 48 h;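 note: NT is the 2HG producing partner of a matched IDH1 knockdown line; potency is the fitted concentration of half-maximal effect; 0% = DMSO-treated cells and -100% = media-only wells without cells; nearly all actives have a fitted effect of over 55% in size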
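HT-1080-NT fibrosarcoma cells (2HG-overproducing), 750 cells/well in RPMI with 5% FBS, dosed after 2 h and incubated 48 h at 37C. CellTiter-Glo luminescence normalized to DMSO and no-cell wells; concentration-response curves fitted and classed.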
Active calls of the source: *; ? = inconclusive; · = no result shown. An excerpt weighted towards active compounds, which were near 19% of everything screened. Unless noted, calls come from the whole dose curve; as a rule, active = well fitted curve in the direction sought with a large enough effect; inconclusive = small, poorly fitted or top-dose-only effect, or another doubt; inactive = no such curve, though single readings can be large; an effect the other way counts as inactive or inconclusive. Unless noted, % is set by controls: 0 for no effect and ±100 for the full control effect.

SMILES	HT1080 IDH1KD tx	IL1B secr inh	TDP1 cell noCPT	TDP1 cell CPT	HT1080NT lethal
N=C1S/C(=C\c2cccc3ccccc23)C(=O)N1c1ccc(F)cc1	-28%	-25	3.7µM*	5.2µM*	?
COc1ccc(-c2c(-c3cc(OC)cc(OC)c3)n(C)c3ccc(-c4ccc(OC)c(F)c4)cc23)cc1	-2%	17	?	-23%	1%
Cc1ccc(C2CC(c3ccc(Cl)cc3)=NNC2=O)cc1 (configuration not stated)	-3%	-13	?	-12%	-4%
CCCCCN1C2=NCCN2c2ccccc21	-1%	-2	16µM*	29µM*	-15%
CCOC(=O)NC(NC(=S)Nc1ccc(OC)cc1)C(Cl)(Cl)Cl (configuration not stated)	-4%	-16	-2%	0%	1%
CC(C)C(=O)N1CCCC1(C)C(=O)NCc1ccccn1 (configuration not stated)	29%	49	31%	-18%	2%
CCOc1ccc(C(=O)NC(=S)Nc2ccccc2N2CCOCC2)cc1Br	0%	-14	16µM*	?	-2%
N#Cc1cccc(NC(=O)c2cc3c(s2)-c2ccc(Cl)cc2SC3)c1	·	·	23µM*	26µM*	·
COc1ccc(C(=O)NCCC(=O)NCc2cc(=O)n(C)c(=O)n2C)cc1	2%	33	17%	0%	2%
Cc1cccc(-n2c(=O)c3ccccc3n(Cc3ccccc3)c2=O)c1	·	·	?	23µM*	·
COc1ccc(-c2cc(-c3c(O)c(OC)c4occc4c3OC)[nH]n2)cc1OC	?	-63*	21µM*	?	?
Cc1ccc(NC(=O)Cn2c(=O)n(Cc3nc(C)no3)c(=O)c3ccccc32)c(Cl)c1	·	·	-6%	-15%	·
O=C(O)c1c2c(nc3ccc(S(=O)(=O)N4CCC(C(=O)NCc5ccccc5Cl)CC4)cc13)CCCC2	13%	-8	15%	1%	10%
CCN(CC)CCN(C(=O)c1cccc(N2C(=O)CCC2=O)c1)c1nc2cc3c(cc2s1)OCO3	-4%	?	1%	22%	-6%
N#C/C(=C\c1ccc(-c2cc(Cl)ccc2Cl)o1)C(=O)Nc1ccccc1C(=O)O	·	·	?	-30%	·
COc1cc(NC(=O)COC(=O)/C=C/c2c(C)nn(-c3ccc(F)cc3)c2Cl)cc(OC)c1	26%	25	?	-76%	10%
NNC(=O)CCCCCCCCCCOCCCCO	-22%	16	13µM*	-21%	-18%
CN(Cc1ccccc1)C(=O)c1cc2c(s1)-c1ccc(Cl)cc1SC2	·	·	23µM*	?	·
O=C(Cn1c2ccccc2c(=O)c2ccccc21)N/N=C/c1cc([N+](=O)[O-])ccc1N1CCCCC1	1%	-1	?	?	5%
COc1cc(/C=C/C(=O)Oc2coc(CSc3ncccn3)cc2=O)cc(OC)c1OC	14%	9	-4%	-1%	3%
CCN(CC(=O)Nc1cccc(OC)c1)CC(=O)Nc1ccc(Br)c(C)c1	?	-68*	-6%	?	?
CC1CCN(S(=O)(=O)c2cc([N+](=O)[O-])ccc2Cl)CC1	-12%	-1	?	-17%	-8%
O=C(NNc1ccccc1)C(=O)NNS(=O)(=O)c1ccc([N+](=O)[O-])cc1	5.8µM*	11	5%	2%	2.1µM*
CN(C)CCCN(C(=O)c1ccco1)c1nc2cc3c(cc2s1)OCO3	?	?	5.2µM*	3.7µM*	?
O=C(/C=C/c1ccco1)NC(=S)Nc1ccccc1O	-30%	-19	18µM*	?	-30%
SMILES	HT1080 IDH1KD tx	IL1B secr inh	TDP1 cell noCPT	TDP1 cell CPT	HT1080NT lethal
O=C(NC(=O)N1CCN(c2ccc([N+](=O)[O-])cn2)CC1)c1c(Cl)cccc1Cl	5%	·	?	9.2µM*	1%
Cc1cc(C)c2sc(NC(=O)C3=COCCO3)nc2c1	-22%	-58*	-15%	-11%	-1%
Oc1cccc(O)c1O	·	·	?	6µM*	·
COc1ccc(C2=NN(C(=O)CN3CCCCC3)C(c3ccc(C)cc3)C2)cc1 (configuration not stated)	-17%	-87*	?	?	0%
O=C(Nc1ccc(OCC(=O)N2CCOCC2)cc1)Nc1cccc2ccccc12	-11%	1	6%	8%	3%
O=C(NC(c1ccccc1)c1ccccc1)c1ccc(Br)o1	0%	-9	?	?	-4%
O=C(COc1ccccc1)Nc1sc2c(c1C(=O)Nc1ccccc1)CCCCC2	·	·	0.46µM*	?	·
COC(=O)CN=Cc1c(C)[nH]n(-c2ccccc2)c1=O	-4%	0	-2%	-4%	-2%
COc1ccc(-n2cc(CNCCc3cscn3)c(-c3ccccc3Cl)n2)cc1	-21%	-63*	12µM*	16µM*	-10%
Cc1nnc(NC(=O)C2=COCCO2)s1	1%	9	7%	6%	0%
CCOC(=O)C1CCN(Cc2ccccc2C(F)(F)F)CC1	2%	9	-8%	-21%	3%
O=C1c2ccccc2C(Nc2ccccc2)N1Cc1ccc2c(c1)OCO2 (configuration not stated)	-28%	?	-13%	-1%	-21%
CN(C)CCCN(C(=O)c1cc2cc([N+](=O)[O-])ccc2s1)c1nc2cc3c(cc2s1)OCCO3	?	0	2.3µM*	1.3µM*	?
Cc1ccc(CNC(=S)Nc2cc(C)ccc2OC(F)F)cc1	0%	-23	?	0%	-7%
CCOc1ccc(Nc2ncnc3ccc([N+](=O)[O-])cc23)cc1	-25%	-6	6.5µM*	?	-22%
O=C(CSc1nnc(-c2ccc(O)cc2)o1)Nc1ccccc1	-15%	-3	-20%	6%	-11%
COc1ccc(C2c3ccc4ccccc4c3Oc3ncn(CCO)c(=N)c32)cc1 (configuration not stated)	12µM*	-100*	26µM*	?	?
Cc1ccc(C)c(S(=O)(=O)N2CCCC2CNC(=O)C(=O)NCc2ccccc2C)c1 (configuration not stated)	-16%	-17	?	?	-21%
CCOC(=O)NC1CCc2cc(OC)c(OC)c(OC)c2-c2ccc(SC)c(=O)cc21 (configuration not stated)	0.1µM*	45	0.016µM*	0.01µM*	0.0092µM*
Cc1cc(C)cc(NC(=O)Cn2cc(C(=O)C3CCCCC3)c3ccccc32)c1	·	·	23µM*	18µM*	·
